Experimental findings from PubChem BioAssay (Tox21) are described below.

Test [1] has as its target Luciferin 4-monooxygenase (Photinus pyralis) (UniProt P08659). The experiment in a line: qHTS assay to identify small molecule inhibitors of firefly luciferase (AID 1224835). Further: nearly all actives have a fitted effect of over 25% in size. Further: potency means the concentration at half of the fitted maximal effect. Put shortly: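 Quantitative HTS format; KM concentrations of both substrates. Purified P. pyralis FLuc activity quantified from luminescence images.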
(In general: In qHTS, concentration-response curves come from the screen itself.)

Test [2] in a line: qHTS assay to identify small molecule agonists of the constitutive androstane receptor (CAR) signaling pathway - cell viability counter screen (AID 1224836). Further: nearly all actives have a fitted effect of over 45% in size. Further: potency means the concentration at half of the fitted maximal effect. Put shortly: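 Using CellTiter-Fluor, viability of HepG2 cells harbouring hCAR and CYP2B6-2.2kb was measured following 23 h incubation with a 15-concentration compound series plus PK11195 (0.75 uM final).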
Test [3] in a line: qHTS assay to identify small molecule antagonists of the constitutive androstane receptor (CAR) signaling pathway - cell viability counter screen (AID 1224837). Further: nearly all actives have a fitted effect of over 45% in size. Further: potency means the concentration at half of the fitted maximal effect. Put shortly:
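HepG2 cells stably expressing hCAR and a CYP2B6-2.2kb reporter were plated and pre-incubated 4 hr at 37 C/5% CO2, then given compounds at 15 concentrations plus 50 nM CITCO (final). After 23 hr, viability was read by CellTiter-Fluor fluorescence.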

Test [4] has as its target Nuclear receptor subfamily 1 group I member 3 (Homo sapiens) (UniProt Q14994). The experiment in a line: qHTS assay to identify small molecule antagonists of the constitutive androstane receptor (CAR) signaling pathway (AID 1224838). Further: nearly all actives have a fitted effect of over 40% in size. Further: potency means the concentration at half of the fitted maximal effect. Put shortly:
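HepG2 cells stably co-transfected with hCAR and a CYP2B6-2.2kb luciferase reporter were seeded 4 h before compound addition at 15 concentrations. Cells were stimulated with 50 nM CITCO (final) for 24 h at 37 C; luciferase luminescence was then read.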

Test [5] shares this target. Nature of the test: qHTS assay to identify small molecule agonists of the constitutive androstane receptor (CAR) signaling pathway (AID 1224839). Further: nearly all actives have a fitted effect of over 15% in size. Further: potency means the concentration at half of the fitted maximal effect. Put shortly: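 Double-stable HepG2 cells (hCAR, CYP2B6-2.2kb) seeded 4 h before compound addition. Exposure 24 h with 0.75 uM PK11195 final. Luciferase detected by ONE-Glo.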
The nature of test [6]: qHTS assay to identify small molecule antagonists of the estrogen related receptor signaling pathway with the pleiotropic PPARgamma coactivator (PGC) from Tox21 10K library - cell viability counter screen (AID 1224840; active means well fitted cell-killing curve with a large enough effect in the repeat runs, not every such curve was filed as active; further: nearly all actives have a fitted effect of over 40% in size; further: potency means the concentration at half of the fitted maximal effect). Put shortly: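 PGC/ERR cells were seeded at 2,000 cells/well and left 6 hours at 37 C/5% CO2 before pin-tool addition of compounds in DMSO. After 17.5 hours at 37 C, CellTiter-Fluor was added and fluorescence read 30 minutes later.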

Test [7] in a line: qHTS assay to identify small molecule antagonists of the estrogen related receptor signaling pathway with the pleiotropic PPARgamma coactivator (PGC) from Tox21 10K library (AID 1224841; call rule not given here; further: actives are mostly falling curves and most rising ones were filed inactive; nearly all actives have a fitted effect of over 50% in size; further: potency means the concentration at half of the fitted maximal effect). Put shortly:
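PGC/ERR reporter cells were seeded at 2,000 cells/well and held 6 hours at 37 C/5% CO2 before pin-tool addition of compounds in DMSO. After 18 hours at 37 C, One-Glo was added and luminescence read after 30 minutes at room temperature.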

Test [8] in a line: qHTS assay to identify small molecule agonists of the estrogen related receptor signaling pathway with the pleiotropic PPARgamma coactivator (PGC) from Tox21 10K library (AID 1224842). Further: nearly all actives have a fitted effect of over 15% in size. Put shortly: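 PGC/ERR reporter cells (NTP line) were seeded 2,000 per well, rested 6 h at 37 C/5% CO2, then pin-dosed with compounds in DMSO for 18 h at 37 C; luciferase read by One-Glo luminescence after 30 min at room temperature.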

Several values for one entry are separate records, joined by “and”; a condition that tells them apart may be missing. Equal values may be shown once. Records with an inconclusive call do not appear. The source holds several records for some structures; these can differ, active in one and inactive in another. Activity calls are given as the source filed them. Unless noted, the call rests on the fitted dose curve; in most records, active means well fitted curve in the direction sought with a large enough effect in the repeat runs; inconclusive means weak or mixed curves; inactive means no such curve, though single readings can be large; an effect the other way counts as inactive or inconclusive.

Chain of Luciferin 4-monooxygenase (Photinus pyralis) (P08659 whole entry, looked up): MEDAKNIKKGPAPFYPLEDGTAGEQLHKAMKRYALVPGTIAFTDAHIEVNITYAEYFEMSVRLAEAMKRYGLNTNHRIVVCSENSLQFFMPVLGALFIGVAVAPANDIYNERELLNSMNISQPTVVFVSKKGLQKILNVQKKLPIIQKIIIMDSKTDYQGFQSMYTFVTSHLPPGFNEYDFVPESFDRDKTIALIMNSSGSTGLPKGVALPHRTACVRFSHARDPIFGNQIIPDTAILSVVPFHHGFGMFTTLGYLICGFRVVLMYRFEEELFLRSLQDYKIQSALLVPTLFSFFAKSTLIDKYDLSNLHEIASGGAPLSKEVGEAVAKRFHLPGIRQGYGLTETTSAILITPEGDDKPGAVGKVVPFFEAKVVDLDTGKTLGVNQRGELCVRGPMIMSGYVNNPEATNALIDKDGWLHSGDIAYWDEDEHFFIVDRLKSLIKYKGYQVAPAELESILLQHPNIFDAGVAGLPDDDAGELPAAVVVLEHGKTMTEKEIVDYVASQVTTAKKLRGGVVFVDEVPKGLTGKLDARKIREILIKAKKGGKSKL
Chain of Nuclear receptor subfamily 1 group I member 3 (Homo sapiens) (Q14994 whole entry, looked up): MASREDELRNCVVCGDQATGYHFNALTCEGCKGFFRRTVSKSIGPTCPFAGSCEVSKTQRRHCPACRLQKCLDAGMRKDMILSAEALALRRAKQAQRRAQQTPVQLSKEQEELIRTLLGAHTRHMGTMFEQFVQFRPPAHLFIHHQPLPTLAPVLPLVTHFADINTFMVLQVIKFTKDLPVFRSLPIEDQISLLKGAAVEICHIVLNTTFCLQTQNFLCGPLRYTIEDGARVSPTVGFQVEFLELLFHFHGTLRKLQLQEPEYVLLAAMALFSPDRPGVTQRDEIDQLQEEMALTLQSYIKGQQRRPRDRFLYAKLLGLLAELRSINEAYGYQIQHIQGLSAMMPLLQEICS

As for `Nc1cccc(N)c1`, the Potency entry in test [1], in test [2], in test [3], in test [4], in test [5] and in test [6] was “inactive” throughout.
As to `CN(C)Cc1cc(CN(C)C)c(O)c(CN(C)C)c1`, the Potency entry in test [1], in test [2], in test [3], in test [4], in test [5] and in test [6] was “inactive” in each case.
Consider `CCCCCCCC(=O)OCC(O)CO` (stereo not given), for which the Potency entry in test [1], in test [2], in test [3], in test [4], in test [5] and in test [6] was “inactive” throughout. The Potency result in test [7] and in test [8] was “inactive” each time.
For the molecule `O=C(O)Cc1cccc2ccccc12`, the Potency entry in test [1], in test [2], in test [3] and in test [6] was “inactive” throughout.
Turning to `COC(=O)C1CCC(C(=O)OC)CC1` (stereo not given), the Potency result in test [1], in test [2], in test [3], in test [6], in test [7] and in test [8] was “inactive” throughout.
For the molecule `CC(C)=CCC/C(C)=C/CO`, the Potency result in test [1], in test [2], in test [3] and in test [6] was “inactive” each time.
For the molecule `COC(=O)c1ccc(O)cc1`, the Potency result in test [1], in test [2], in test [3] and in test [6] was “inactive” throughout.
For `CC1(C)O[C@@H]2[C@@H](CO[C@@]3(COS(N)(=O)=O)OC(C)(C)O[C@@H]23)O1`, the Potency entry in test [1], in test [2], in test [3], in test [4], in test [5] and in test [6] was “inactive” in each case. Also, the Potency entry in test [7] and in test [8] was “inactive” throughout.
Consider `NCCNc1cccc2ccccc12`, for which the Potency result in test [1], in test [2], in test [3], in test [4], in test [5] and in test [6] was “inactive” each time.
In the case of `COc1ccc(O)cc1`, the Potency entry in test [1], in test [2], in test [3] and in test [6] was “inactive” each time.
For the molecule `CCCCC/C(C=O)=C\c1ccccc1`, the Potency result in test [1], in test [2], in test [3], in test [4], in test [5] and in test [6] was “inactive” throughout.
Consider `CCCCOC(=O)CCCCCCCCC(=O)OCCCC`, for which the Potency result in test [1], in test [2], in test [3], in test [4], in test [5] and in test [6] was “inactive” throughout.
As for `Cc1cccc(C)c1O`, the Potency entry in test [1], in test [2], in test [3], in test [4], in test [5] and in test [6] was “inactive” throughout. The Potency result in test [7] and in test [8] was “inactive” each time.
With `OCCCc1ccccc1`, the Potency result in test [1], in test [2], in test [3], in test [4], in test [5] and in test [6] was “inactive” throughout. The Potency result in test [7] and in test [8] was “inactive” in each case.
As for `COC1=CC(=O)C[C@@H](C)[C@]12Oc1c(Cl)c(OC)cc(OC)c1C2=O`, the Potency entry in test [1], in test [2], in test [3], in test [5], in test [6] and in test [7] was “inactive” in each case. For the same molecule, the Potency entry in test [8] is “inactive”. The Potency in test [4] is 9.6 µM (active) and 13.7 µM (active).
In the case of `O=c1c(-c2ccc(O)cc2)coc2cc(O)cc(O)c12`, the Potency in test [1] was 13.9 µM (active) and 11.2 µM (active) and 9.77 µM (active); in test [5], 15.1 µM (active) and 9.69 µM (active) and 13.3 µM (active). For the same molecule, the Potency result in test [2], in test [3], in test [4] and in test [6] was “inactive” each time.
Take `O=C1CCCCCN1`: the Potency entry in test [1], in test [2], in test [3], in test [4], in test [5] and in test [6] was “inactive” each time. In addition, the Potency result in test [7] and in test [8] was “inactive” each time.
For `CCCCCCCCCCCCCCCCCC(=O)OCC(O)CO` (stereo not given), the Potency entry in test [1], in test [2], in test [3], in test [4], in test [5] and in test [6] was “inactive” throughout.
Take `CO[C@H]1C=CO[C@@]2(C)Oc3c(C)c(O)c4c(O)c(c(/C=N/N5CCN(C)CC5)c(O)c4c3C2=O)NC(=O)/C(C)=C\C=C[C@H](C)[C@H](O)[C@@H](C)[C@@H](O)[C@@H](C)[C@H](OC(C)=O)[C@@H]1C`: the Potency is 27.4 µM (active) in test [2]; 30.8 µM (active) in test [3]; 54.8 µM (active) and inactive in test [4]; 27.4 µM (active) in test [6]; 48.8 µM (active) and 23.7 µM (active) in test [7]. Also, the Potency result in test [5] and in test [8] was “inactive” throughout.
Regarding `C=C(C)OC(C)=O`, the Potency result in test [1], in test [2], in test [3], in test [4], in test [5] and in test [6] was “inactive” throughout. Also, the Potency result in test [7] and in test [8] was “inactive” each time.
Consider `Cc1cccc2ccccc12`, for which the Potency entry in test [1], in test [2], in test [3], in test [4], in test [5] and in test [6] was “inactive” throughout. Besides, the Potency entry in test [7] and in test [8] was “inactive” throughout.
For `CN/C(=C\[N+](=O)[O-])NCCSCc1ccc(CN(C)C)o1`, the Potency entry in test [1], in test [2], in test [3], in test [4], in test [5] and in test [6] was “inactive” in each case.
For `CC(=O)c1ccc(S(=O)(=O)NC(=O)NC2CCCCC2)cc1`, the Potency result in test [1], in test [2], in test [3] and in test [6] was “inactive” throughout.
